Screening data deposited in PubChem by National Center for Advancing Translational Sciences (NCATS).
In the library only some 21% were active in any assay of this set; here they are far more common.
DRD3 antagonist: blocks the human D3 dopamine receptor. P35462. D3R cells, DiscoveRx beta-arrestin luminescence, antagonist mode; hits give low values. max response, negative = inhibition, %. 2.5% of 360,000 active. AID 652054; in the data active means max response below about -50%; inconclusive means no clear call, values can overlap the other calls; further: on the % scale 0 is the no-effect control and ±100 the full control effect
Target sequence (P35462 whole entry, looked up): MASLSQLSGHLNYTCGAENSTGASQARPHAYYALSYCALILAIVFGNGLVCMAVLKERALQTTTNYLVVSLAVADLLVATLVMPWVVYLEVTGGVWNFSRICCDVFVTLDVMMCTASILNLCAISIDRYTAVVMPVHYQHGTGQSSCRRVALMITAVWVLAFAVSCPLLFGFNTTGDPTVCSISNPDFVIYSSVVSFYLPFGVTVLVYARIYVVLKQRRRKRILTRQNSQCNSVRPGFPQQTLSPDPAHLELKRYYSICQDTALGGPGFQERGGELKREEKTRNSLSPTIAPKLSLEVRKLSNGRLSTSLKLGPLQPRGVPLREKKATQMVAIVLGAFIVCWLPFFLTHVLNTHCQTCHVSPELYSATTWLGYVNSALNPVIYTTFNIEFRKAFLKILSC
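Cells expressing the human receptor were seeded at 1500 cells/well, incubated overnight at 37 degrees C in 5% CO2, then exposed to library compounds with dopamine controls for 90 minutes at 37 degrees C before luminescent detection.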
TDP1 cell CPT: DT40-hTDP1 cell growth loss with CPT; chicken DT40 Tdp1-/-;hTDP1 cells + 20 nM CPT, ATP luminescence, 48 h; Potency, µM (titrated, usually from 46.2 µM), without a hit: at the top dose activity change, negative = growth inhibition, hits mostly inhibitors; 12% of 420,000 active; further: potency means the concentration at half of the fitted maximal effect; on the % scale 0 is the no-effect control and ±100 the full control effect; nearly all actives have a fitted effect of over 55% in size
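Cell growth measured by CellTiter-Glo luminescence after a minimum 48 h, 37 C compound exposure with 20 nM CPT in Tdp1-knockout DT40 cells stably expressing hTDP1, seeded 400/well; qHTS titration format.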
TDP1 cell noCPT: qHTS for Inhibitors of human tyrosyl-DNA phosphodiesterase 1 (TDP1): qHTS in cells in absence of CPT; DT40 Tdp1-/- hTDP1 cells, no CPT, ATP luminescence, 48 h; Potency, µM (top dose mostly 46.2 µM), for inactives: at the highest dose activity change, negative = growth inhibition, hits mostly inhibitors; AID 686978, 2013; 15% of 420,000 active; further: potency means the concentration at half of the fitted maximal effect; on the % scale 0 is the no-effect control and ±100 the full control effect; nearly all actives have a fitted effect of over 55% in size
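Readout: luminescence from CellTiter-Glo after 30 min in the dark at RT. Cells: DT40 Tdp1-/- with stable hTDP1, 400/well. Exposure: compounds alone, ≥48 hr, 37 °C.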
IL-1B inflam inh: blocks inflammasome-driven IL-1 beta release; THP-1 LPS/ATP IL-1B secretion, AlphaLISA, 16 h; hits give low values; AID 743279; 4.7% of 360,000 active; activity change, % at 57.5 µM; in the data active means activity change below about -50%; inconclusive means mostly about -30% to -49%; further: on the % scale 0 is the no-effect control and ±100 the full control effect
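Secreted IL-1B measured by AlphaLISA bead assay after 16 h compound exposure of THP-1 cells; compounds (final up to 57.5 uM) added 1 h before LPS (250 ng/mL) and ATP (1.25 mM) stimulation; lower signal means less secretion.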
ClpP mod: qHTS Assay for Activators of ClpP. AID 651965, 2013. 1.9% of 340,000 active. ATP-dependent Clp protease proteolytic subunit (Bacillus subtilis (strain 168)), P80244. Potency, µM (series often up to 57.5 µM), inactives show at the top dose activity change, negative = active. purified B. subtilis ClpP, FRET peptide cleavage, 20 min; active means well fitted falling curve with a large enough effect; inconclusive means small, poorly fitted or top-dose-only effect; inactive means no such curve, though single readings can be large or run the other way; further: potency means the concentration at half of the fitted maximal effect; the source files actives as falling curves though it sought activators and does not explain the sign; nearly all actives have a fitted effect of over 65% in size
Target sequence (P80244 whole entry, looked up): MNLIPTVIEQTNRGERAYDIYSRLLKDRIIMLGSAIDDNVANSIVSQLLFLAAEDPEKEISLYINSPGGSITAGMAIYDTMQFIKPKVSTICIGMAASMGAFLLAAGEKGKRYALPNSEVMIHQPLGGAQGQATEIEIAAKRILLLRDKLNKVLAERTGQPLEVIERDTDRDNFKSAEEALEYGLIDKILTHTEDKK
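Purified B. subtilis ClpP, 10 microg/mL final in Tris/HCl pH8 with KCl, BSA, glycerol and Tween-20, cleaved an Abz/nitrotyrosine-quenched decapeptide. Fluorescence (ex 320, em 430) was read at 0 and 20 min at room temperature. Delta was normalized to 5.8 microM ADEP and DMSO/no-enzyme controls.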
D3 ag: activates the human D3 dopamine receptor | P35462 | D3R DiscoveRx beta-arrestin cells, luminescence, 90 min | max activation, % | 0.58% of 410,000 active | AID 652048; in the data active means max activation above about 30%; further: 0% is about no effect
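Cells at 1500/well, incubated overnight, then treated with pinned compounds (dopamine as control) for 90 min at 37 degrees C. DiscoveRx reagent added for 30 - 60 minutes at room temperature; luminescence read.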
* marks the source's active call; other numbers are inactive results. Unless noted, the call rests on the fitted dose curve; in most records, active means well fitted inhibition curve with a large enough effect; inconclusive means small, poorly fitted or top-dose-only effect; inactive means flat fitted curve, though single readings scatter.

`CNNC(=S)NCCC1=CCCCC1` gave DRD3 antagonist -11, TDP1 cell CPT -12%, TDP1 cell noCPT 2%, IL-1B inflam inh 4, ClpP mod 2% and D3 ag 1.
`Cc1cc(N/N=C/c2cccc([N+](=O)[O-])c2)nc(-n2nc(C)cc2C)n1` gave DRD3 antagonist 11, TDP1 cell CPT 4.1µM*, TDP1 cell noCPT 3.7µM*, IL-1B inflam inh 12 and D3 ag -2.
For O=C(NNC(=O)c1cccc(S(=O)(=O)N2CCc3ccccc32)c1)c1ccccc1 the results were DRD3 antagonist 2, TDP1 cell CPT inconclusive, TDP1 cell noCPT 5.2µM*, IL-1B inflam inh 30 and D3 ag 2.
Screening CCOc1cc(-c2ccc(OC(=O)c3ccc(C)cc3)c(OC)c2)cc(=O)c2c(C)oc(C)c12 returned TDP1 cell CPT 5.8µM*, TDP1 cell noCPT 5.2µM*, ClpP mod -1% and D3 ag -15.
COc1cccc(-n2c(SCC(=O)Nc3ccc4c(c3)OCO4)nc3c([nH]c4ccccc43)c2=O)c1 was read as TDP1 cell CPT -22%, TDP1 cell noCPT -29%, ClpP mod inconclusive and D3 ag 5.
Screening COc1ccc([C@H]2N[C@]3(CCCN(Cc4ccc(Br)cc4)C3=O)[C@H]3C(=O)N(Cc4ccccc4)C(=O)[C@@H]23)cc1 returned DRD3 antagonist 11, TDP1 cell CPT inconclusive, TDP1 cell noCPT 15µM*, IL-1B inflam inh -12, ClpP mod -2% and D3 ag -3.
Screening Cc1cc(NCC2CCCCC2)nc2ccccc12 returned DRD3 antagonist inconclusive, TDP1 cell CPT inconclusive, TDP1 cell noCPT 23µM*, IL-1B inflam inh -100* and D3 ag -13.
For CC1Cc2cc(S(=O)(=O)N3CCC(C(=O)N4CCCCC4)CC3)ccc2N1C(=O)C1CC1 (configuration not stated) the results were DRD3 antagonist 14, TDP1 cell CPT inconclusive, TDP1 cell noCPT -17%, IL-1B inflam inh 1, ClpP mod -1% and D3 ag 1.
CCCn1cc(S(=O)(=O)c2cccc(Cl)c2)c(=O)c2cc(F)c(N3CCOCC3)cc21 was read as TDP1 cell CPT inconclusive, TDP1 cell noCPT inconclusive, ClpP mod -13% and D3 ag -4.
CC1=CC2C(C(C)C)CCC(C)(O)C2CC1 (configuration not stated) was read as TDP1 cell CPT -28% and TDP1 cell noCPT -14%.
For CCOC(=O)/C(=C\c1ccc(OC)c(OC)c1)C(=O)c1cccnc1 the results were DRD3 antagonist -50*, TDP1 cell CPT -28%, TDP1 cell noCPT inconclusive, IL-1B inflam inh -7 and D3 ag -18.
COCC(=O)N1CCC2(CC1)CCN(C(=O)NC(C)C)CC2 was read as TDP1 cell CPT -1% and TDP1 cell noCPT -7%.
Screening COc1ccc(/C=C(\NC(=O)c2ccc(OC)cc2)C(=O)N2CCCCC2)cc1 returned DRD3 antagonist 12, TDP1 cell CPT -30%, TDP1 cell noCPT -7%, IL-1B inflam inh 9, ClpP mod -4% and D3 ag 2.
`COc1ccc2c(c1)CC(C(=O)Nc1ccc(Cl)cc1)/C(=N/O)O2` (configuration not stated) gave DRD3 antagonist -2, TDP1 cell CPT -18%, TDP1 cell noCPT 3%, IL-1B inflam inh 8, ClpP mod 2% and D3 ag 1.
`O=C(Cc1ccc(Cl)cc1)NCC(=O)N1CCCCCC1` gave DRD3 antagonist 1, TDP1 cell CPT -11%, TDP1 cell noCPT -1%, IL-1B inflam inh -5 and D3 ag 1.
COC1=C(c2ccccc2)C(=O)c2ccccc2C1=O was read as DRD3 antagonist inconclusive, TDP1 cell CPT 23µM*, TDP1 cell noCPT 16µM*, IL-1B inflam inh -169* and D3 ag -19.
CCCN(CC(=O)Nc1ccc(F)c(F)c1F)CC(=O)Nc1c(Cl)cccc1Cl was read as DRD3 antagonist 25, TDP1 cell CPT 10µM*, TDP1 cell noCPT 4.1µM*, IL-1B inflam inh -1, ClpP mod inconclusive and D3 ag -2.
`CN(CC(=O)Nc1cc(S(=O)(=O)N2CCOCC2)ccc1Cl)C1CCS(=O)(=O)C1` (configuration not stated) gave DRD3 antagonist 17, TDP1 cell CPT 2%, TDP1 cell noCPT inconclusive, IL-1B inflam inh 2 and D3 ag 3.
`O=C1CCc2cc(NS(=O)(=O)c3ccc(Br)cc3)cc3c2N1CC3` gave DRD3 antagonist 4, TDP1 cell CPT 2%, TDP1 cell noCPT -7%, IL-1B inflam inh 2, ClpP mod 1% and D3 ag 2.
For CCOC(=O)C1(C)CCN1C(=O)c1cc(-c2ccc(Cl)cc2)oc1C (configuration not stated) the results were DRD3 antagonist -16, TDP1 cell CPT 18µM*, TDP1 cell noCPT 5.2µM*, IL-1B inflam inh -103*, ClpP mod -3% and D3 ag 4.
`O/N=C/c1ccccc1OCc1ccccc1Cl` gave DRD3 antagonist 9, TDP1 cell CPT 1%, TDP1 cell noCPT -18%, IL-1B inflam inh -27, ClpP mod -2% and D3 ag -1.
For COC(CNC(=O)c1c[nH]c2ccc(S(=O)(=O)N(C)c3ccc(F)cc3)cc2c1=O)OC the results were DRD3 antagonist -2, TDP1 cell CPT inconclusive, TDP1 cell noCPT -19%, IL-1B inflam inh 35, ClpP mod 3% and D3 ag -2.
`Cn1c(=O)c2cc(NC(=O)NCc3ccccc3)ccc2n1Cc1cccc(C(F)(F)F)c1` gave DRD3 antagonist 0, TDP1 cell CPT inconclusive, TDP1 cell noCPT inconclusive, IL-1B inflam inh 23, ClpP mod 5% and D3 ag -5.
Screening COc1cc2nc(CCc3nc4cc(OC)c(OC)cc4[nH]3)[nH]c2cc1OC returned TDP1 cell CPT 5.6µM*, TDP1 cell noCPT 2µM* and ClpP mod -4%.
Screening O=C(Nc1ccc2oc(=O)ccc2c1)c1ccc(-c2cccc(Cl)c2)o1 returned DRD3 antagonist 5, TDP1 cell CPT 8.2µM*, TDP1 cell noCPT inconclusive, IL-1B inflam inh -27, ClpP mod -21% and D3 ag 3.
